This is a sample that favours compounds with a hit; in the whole collection about 27% have one here.
CYP2C19 activ – cytochrome P450 2C19 (human) activation. P33261. recombinant CYP2C19, luciferin-H EGE luminescence; stronger effect = higher value; 0 = fully inhibited enzyme, 1 = untreated enzyme. activation factor at 5 µM. 96,000 tested, under 10 active;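 active means activation factor of at least 2 at 5 µM in the primary screen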
CYP2C9 inhib – inhibitors of human CYP2C9 | AID 777 | CYP2C9 Supersomes, luciferin-H conversion, luminescence | 96,000 compounds, 20% hits | inhibition, % at 5 µM | P11712;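 active means blocking of liver enzyme CYP2C9 beyond about 50% at 5 µM, limit read from the data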
Cav32 inh – blocks human Cav3.2 T-type calcium channel | O95180 | Cav3.2-expressing cells, Fluo-4 calcium fluorescence FDSS; stronger effect = lower value | 100,000 compounds, 4% hits | B-score at 10 µM;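 active means single-dose well whose peak fluorescence ratio is a statistical outlier from its plate by either plate-standardised score or position-corrected B-score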
CYP2C19 inhib – inhibitors of human CYP2C19 | P33261 | inhibition, % at 5 µM | CYP2C19 Supersomes, luciferin-H EGE luminescence, 30 min | 96,000 compounds, 21% hits;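 active means CYP2C19 inhibition above a set limit at 5 µM in the primary screen, cut at about 50% in these data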
CYP2C9 activ – increases human cytochrome P450 2C9 activity; P11712; recombinant CYP2C9, luciferin-H conversion, luminescence; stronger effect = higher value; factor 1 = untreated enzyme, 0 = blocked; activation factor at 5 µM; 96,000 compounds, 1.4% hits;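 active means activation factor of 2 or more for CYP2C9 at a 5 µM dose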
A number is an active result; n = inactive; x = no result given.

SMILES	CYP2C19 activ	CYP2C9 inhib	Cav32 inh	CYP2C19 inhib	CYP2C9 activ
CC(C)(C)SCCNC(=O)c1ccc(Cl)c(S(=O)(=O)N2CCOCC2)c1	x	x	n	x	x
O=C(CN1CCCCC1)Nc1ccccc1NC(=O)CN1CCCCC1	n	n	n	n	n
COC(=O)c1cccc(S(=O)(=O)N2CCC(n3nnc4cc(F)ccc43)CC2)c1	n	n	n	n	n
CCOC(=O)c1c(C)c(-c2ccccc2)n(CC(=O)N2CCN(C)CC2)c1C	n	n	n	n	n
CCOC(=O)c1c(C)oc(/N=C/c2ccccc2O)c1C#N	n	n	n	n	n
COC(=O)c1sc(N2C(=O)C(O)=C(C(=O)c3ccc(C)o3)C2c2ccc(F)cc2)nc1C (configuration not stated)	n	80	-4.9	n	n
CC(C)c1nc(SCC(=O)NCc2ccccc2)n[nH]1	n	n	n	54	n
O=C(CNS(=O)(=O)c1ccc(F)cc1)N1CCN(c2ccccc2)CC1	n	n	n	n	n
Cc1ccc(S(=O)(=O)N2CCC(=O)N(CCOCc3ccc(C(F)(F)F)cc3)CC2)cc1	x	x	n	x	x
O=C(CSc1nnc(Cc2cccs2)n1-c1ccccc1)Nc1ccc2c(c1)OCCO2	n	89	-4.8	85	n
CCCc1[nH][nH]c(=O)c1C(c1ccccc1)C(C#N)C#N (configuration not stated)	n	62	n	58	n
CCN(CC)S(=O)(=O)c1ccc(C(=O)OCCNC(=O)c2cccnc2)cc1	n	72.5	n	n	n
O=C1c2ccccc2C(=O)N1CCc1nc(-c2ccccn2)no1	n	n	n	n	n
O=C(NC1CC2CCC(C1)N2C(=O)NCc1ccccc1)NC12CC3CC(CC(C3)C1)C2 (configuration not stated)	n	n	x	n	n
CCCC(=O)N1CCN(c2ccc([N+](=O)[O-])c(NC(C)c3ccccc3)c2)CC1 (configuration not stated)	n	69.5	-6.28	63.4	n
CCCn1cnc2sc(C(N)=O)c(C)c2c1=O	n	n	n	n	n
S=c1[nH]nc(C2CC2)n1Cc1ccco1	n	n	n	n	n
CCS(=O)(=O)NC(C)C(c1cccs1)N1CCN(c2ccc(F)cc2)CC1 (configuration not stated)	n	n	n	n	n
COC(=O)C1=C(C)N(CCCC(=O)O)C(=O)NC1c1cccc(OC)c1 (configuration not stated)	x	x	n	x	x
Clc1ccc(-n2c(SCc3nc4ccccc4[nH]3)nnc2-c2ccncc2)cc1	n	84	n	99	n
CC(C)CN(CC(C)C)S(=O)(=O)N1CCC(C(=O)NCc2cccs2)CC1	n	n	-3.73	n	n
CCOC(=O)CC1=C(C(=O)OCC)C(c2cccnc2)C(C#N)=C(N)O1 (configuration not stated)	n	n	n	56	n
CCOc1ccccc1NC(=O)CSc1nnc(CNC(=O)COc2ccc(Cl)cc2)o1	n	n	n	n	2
O=C(CN1C(=O)NC2(CCCc3ccccc32)C1=O)N1CCc2ccccc2C1 (configuration not stated)	n	59	n	54	n
Cc1ccccc1OCC(=O)Nc1cccc(NC(=O)c2ccco2)c1	n	n	n	71.8	n
SMILES	CYP2C19 activ	CYP2C9 inhib	Cav32 inh	CYP2C19 inhib	CYP2C9 activ
CCCc1nnc(SCC(=O)O)n1/N=C/c1ccc2c(c1)OCO2	n	n	n	n	n
Cc1ccc2c(c1)nnn2C1CCN(S(=O)(=O)c2ccc(C(=O)NC3CCCC3)cc2)CC1	n	50.2	n	n	n
COc1ccc(OC)c(CN2C(=O)c3ccccc3C2C(=O)NCc2cccnc2)c1 (configuration not stated)	n	51	n	57	n
O=C(CNc1ccc(Br)cc1)c1ccccc1	n	n	n	77	n
O=C(c1cc2nc(-c3ccco3)cc(C(F)(F)F)n2n1)N1CCN(c2ccccc2)CC1	n	72	n	63	n
COc1ccc(S(=O)(=O)Nc2cccc(SC)c2)cc1OC	x	x	n	x	x
Cc1c(C(=O)NCCCN2CCOCC2)sc2ncnc(N3CCN(c4ccccc4)CC3)c12	n	91	n	50	n
COC(=O)C1=C(C)OC(N)=C(C#N)C1c1cccnc1 (configuration not stated)	n	n	n	n	n
COc1ccc(C)cc1NC(=O)C1CCCN1S(=O)(=O)c1ccc2c(c1)CCC(=O)N2 (configuration not stated)	n	n	n	n	n
Cc1ccc(S(=O)(=O)c2c(C)cc(C)nc2Cl)cc1	n	n	n	94	n
COc1cc(C(=O)NCc2nnc(SCC(=O)Nc3cccc(C)c3)o2)cc(OC)c1OC	n	n	n	n	n
O=C1CCc2cc(S(=O)(=O)N3CCCC3C(=O)N3CCN(c4ccccc4)CC3)ccc2N1 (configuration not stated)	n	59	x	n	n
CC1Cc2ccccc2N1C(=O)CCNS(=O)(=O)c1cccc2nsnc12 (configuration not stated)	n	n	x	88	n
O=C(CCn1c(=O)sc2ccccc21)NCCN1CCOCC1	x	x	n	x	x
